Activity calls are given as the source filed them.
Tests used:
[1] = system: Plasmodium falciparum Sir2 (PF13_0152, Sir2A); experiment: Plasmodium falciparum Sir2A binding compounds – biochemical, small-molecule microarray, 635 nm fluorescence, primary screen (AID 1098); conditions: fluorescence 635 nm, higher = more signal;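 further: score merges spot fluorescence intensity with its signal-to-noise ratio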
[2] = probe aDKK1 binding to arrayed compounds – biochemical, biotinylated probe, 635/667 nm fluorescence, primary screen (AID 1099); conditions: small-molecule microarray, higher = more signal;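 further: score merges 667nm spot fluorescence with signal to noise across triplicate slides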
[3] = probe aCHRDL2 binding to arrayed compounds – biochemical, biotinylated probe, 635/667 nm fluorescence, primary screen (AID 1100); conditions: small-molecule microarray, higher = more signal
[4] = change in splice reporter luminescence, either direction, cell-based, HEK293, spliceosome inhibition project, primary screen (AID 1101); conditions: HEK293 splicing luciferase reporter, 24 h, higher = more signal, called active from +8 up or from −8 down;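 further: HEK293 cells carrying a splicing-competent luciferase reporter gene; test concentration not given here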
[5] = target: Fibroblast growth factor 10 (Homo sapiens) (UniProt O15520); experiment: compounds binding fibroblast growth factor 10 – biochemical, small-molecule microarray, 635 nm fluorescence, primary screen (AID 1102); conditions: FGF10 binding, fluorescence 635 nm, higher = more signal
[6] = system: glycogen synthase kinase-3 (GSK3A per assay name; protocol says GSK3B); experiment: compounds binding glycogen synthase kinase-3 – biochemical, small-molecule microarray, 635 nm fluorescence, GSK3A, primary screen (AID 1103); conditions: fluorescence 635 nm, higher = more signal; further: the record names both GSK3A and GSK3B
[7] = target: Epidermal growth factor receptor (Homo sapiens) (UniProt P00533); experiment: compounds binding epidermal growth factor receptor – biochemical, small-molecule microarray, 635 nm fluorescence, primary screen (AID 1104); conditions: EGFR binding, higher = more signal;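 further: score merges 667 nm emission intensity with spot signal to noise over triplicate slides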
[8] = target: Follistatin-related protein 3 (Homo sapiens) (UniProt O95633); experiment: compounds binding follistatin-related protein 3 – biochemical, small-molecule microarray, 635 nm fluorescence, primary screen (AID 1105); conditions: FSTL3 binding, higher = more signal;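 further: score merges emission near 667 nm and signal to noise per printed spot across three slides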
[9] = target: Dickkopf-related protein 1 (Homo sapiens) (UniProt O94907); experiment: small molecules binding DKK1 protein – biochemical, small-molecule microarray, 635 nm fluorescence scan, primary screen (AID 1106); conditions: higher = more signal;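 further: score merges emission near 667 nm with signal to noise over three replicate slides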
[10] = system: Inhibin beta A chain (activin A); experiment: small molecules binding activin A – biochemical, small-molecule microarray, 635 nm fluorescence scan, primary screen (AID 1107); conditions: INHBA, higher = more signal;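 further: mouse activin A protein probed at 4.33 µg/mL on printed slides; score merges bound-protein fluorescence near 667 nm with spot signal-to-noise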
[11] = system: Human papillomavirus type 1a protein E7 (residues 44-93); experiment: small molecules binding HPV E7 44-93 – biochemical, small-molecule microarray, residues 44-93, 635 nm fluorescence, primary screen (AID 1108); conditions: fluorescence 635 nm, higher = more signal;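 further: E7 fragment applied at 1 µg/mL in TBST for 1 h at 4 C; score combines spot fluorescence with its signal to noise ratio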
[12] = hepatitis C replication reporter changes, two-sided – Huh7 cells, luciferase reporter, HCV replication inhibitor project, primary screen (AID 1109); conditions: Huh7 HCV replicon luciferase reporter, 48 h; higher = more signal;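 further: huh7 hepatoma cells harbouring a luciferase neomycin HCV replicon reporter; luciferase luminescence as measure of HCV replicon replication; test concentration not given here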
[13] = target: Left-right determination factor 2 (Homo sapiens) (UniProt O00292); experiment: small molecules binding LEFTY2 protein – biochemical, small-molecule microarray, 635 nm fluorescence scan, primary screen (AID 1110); conditions: higher = more signal
[14] = target: Calmodulin-1 (Homo sapiens) (UniProt P0DP23); experiment: small molecules binding calmodulin-1 with EGTA – biochemical, small-molecule microarray, Cy5-labelled CALM1, profiling panel (AID 1111); conditions: Cy5-CALM1 binding fluorescence, higher = more signal;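 further: labelled calmodulin applied in Tris saline Tween buffer holding calcium plus EGTA and DTT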
[15] = target: Calmodulin-1 (Homo sapiens) (UniProt P0DP23); experiment: small molecules binding Ca-loaded calmodulin-1 – biochemical, small-molecule microarray, Cy5-labelled CALM1, plus calcium, artefact control for SMM control-protein annotation, profiling panel (AID 1112); conditions: Cy5-CALM1 binding fluorescence, higher = more signal;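 further: score merges spot fluorescence with signal to noise from triplicate slides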
[16] = probe aWnt5a binding to arrayed compounds – biochemical, biotinylated probe, 635/667 nm fluorescence, primary screen (AID 1113); conditions: small-molecule microarray, higher = more signal;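 further: score merges 667 nm fluorescence intensity with signal-to-noise per printed feature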
[17] = probe aShh binding to arrayed compounds – biochemical, biotinylated probe, 635/667 nm fluorescence, primary screen (AID 1114); conditions: small-molecule microarray, higher = more signal;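 further: probe is biotin-labelled aShh protein from a stem cell growth factor screen; measures binding of labelled protein to compounds printed on the slide; score merges feature fluorescence at 667 nm with signal-to-noise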
[18] = probe aNog binding to arrayed compounds – biochemical, biotinylated probe, 635/667 nm fluorescence, primary screen (AID 1115); conditions: small-molecule microarray, higher = more signal;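 further: probe is biotinylated aNog protein used at 0.15 µg/mL for 1 h at 4 C; z-score combines 667 nm fluorescence of each spot with its signal to noise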
[19] = target: Torsin-1A-interacting protein 1 (Homo sapiens) (UniProt Q5JTV8); experiment: compound microarray binding of lysate hLAP1 – cell lysate, small-molecule microarray, COS7 lysate, 635/667 nm fluorescence, primary screen (AID 1116); conditions: 635 nm fluorescence, higher = more signal
[20] = target: Alpha-bungarotoxin (Bungarus multicinctus) (UniProt P60615); experiment: compounds binding labelled alpha-BTX control protein – biochemical, small-molecule microarray, Alexa647 label, 635/667 nm fluorescence, artefact control for SMM control protein annotation, profiling panel (AID 1117); conditions: alpha-BTX-A647 binding fluorescence, higher = more signal
Alpha-bungarotoxin (Bungarus multicinctus), sequence (P60615 whole entry, looked up): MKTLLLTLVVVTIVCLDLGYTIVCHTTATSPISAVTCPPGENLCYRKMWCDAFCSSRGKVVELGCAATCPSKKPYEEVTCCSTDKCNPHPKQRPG

Epidermal growth factor receptor (Homo sapiens), sequence (P00533 whole entry, looked up): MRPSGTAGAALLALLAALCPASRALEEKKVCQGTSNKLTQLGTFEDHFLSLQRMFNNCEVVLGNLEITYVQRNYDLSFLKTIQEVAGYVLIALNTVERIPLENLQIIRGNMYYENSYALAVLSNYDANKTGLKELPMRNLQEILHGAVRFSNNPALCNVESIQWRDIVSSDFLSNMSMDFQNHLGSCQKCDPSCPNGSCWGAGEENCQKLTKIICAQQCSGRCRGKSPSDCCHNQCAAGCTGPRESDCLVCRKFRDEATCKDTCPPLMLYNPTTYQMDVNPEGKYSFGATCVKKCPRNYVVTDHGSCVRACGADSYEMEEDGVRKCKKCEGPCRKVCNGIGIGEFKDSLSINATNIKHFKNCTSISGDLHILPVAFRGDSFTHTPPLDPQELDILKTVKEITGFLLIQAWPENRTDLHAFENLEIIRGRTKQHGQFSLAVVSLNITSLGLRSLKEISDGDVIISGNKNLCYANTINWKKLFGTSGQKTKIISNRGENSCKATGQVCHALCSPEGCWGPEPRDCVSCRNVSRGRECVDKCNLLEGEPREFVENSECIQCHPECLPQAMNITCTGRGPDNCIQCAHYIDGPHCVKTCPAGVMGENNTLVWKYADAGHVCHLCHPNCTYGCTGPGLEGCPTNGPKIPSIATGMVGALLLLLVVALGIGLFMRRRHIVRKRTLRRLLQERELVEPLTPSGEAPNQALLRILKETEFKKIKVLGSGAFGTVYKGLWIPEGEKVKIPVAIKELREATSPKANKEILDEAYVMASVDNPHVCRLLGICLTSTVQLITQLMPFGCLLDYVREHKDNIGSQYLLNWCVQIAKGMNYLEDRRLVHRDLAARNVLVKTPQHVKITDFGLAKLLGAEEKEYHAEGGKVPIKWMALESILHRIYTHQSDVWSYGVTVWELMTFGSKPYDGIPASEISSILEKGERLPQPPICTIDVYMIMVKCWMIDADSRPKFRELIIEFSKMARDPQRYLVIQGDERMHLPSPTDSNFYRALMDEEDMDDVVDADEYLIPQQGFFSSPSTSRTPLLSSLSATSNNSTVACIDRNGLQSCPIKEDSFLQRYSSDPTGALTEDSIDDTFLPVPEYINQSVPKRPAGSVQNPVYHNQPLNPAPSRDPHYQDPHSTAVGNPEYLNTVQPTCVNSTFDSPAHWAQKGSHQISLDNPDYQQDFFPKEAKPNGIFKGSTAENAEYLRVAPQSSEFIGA
Dickkopf-related protein 1 (Homo sapiens), sequence (O94907 whole entry, looked up): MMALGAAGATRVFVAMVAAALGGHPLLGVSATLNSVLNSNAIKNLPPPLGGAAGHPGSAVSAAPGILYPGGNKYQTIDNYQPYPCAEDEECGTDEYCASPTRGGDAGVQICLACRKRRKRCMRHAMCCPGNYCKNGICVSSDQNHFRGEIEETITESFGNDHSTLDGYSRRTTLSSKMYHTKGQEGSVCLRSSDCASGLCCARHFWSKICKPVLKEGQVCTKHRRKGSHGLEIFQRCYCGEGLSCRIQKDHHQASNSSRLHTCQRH
Torsin-1A-interacting protein 1 (Homo sapiens), sequence (Q5JTV8 whole entry, looked up): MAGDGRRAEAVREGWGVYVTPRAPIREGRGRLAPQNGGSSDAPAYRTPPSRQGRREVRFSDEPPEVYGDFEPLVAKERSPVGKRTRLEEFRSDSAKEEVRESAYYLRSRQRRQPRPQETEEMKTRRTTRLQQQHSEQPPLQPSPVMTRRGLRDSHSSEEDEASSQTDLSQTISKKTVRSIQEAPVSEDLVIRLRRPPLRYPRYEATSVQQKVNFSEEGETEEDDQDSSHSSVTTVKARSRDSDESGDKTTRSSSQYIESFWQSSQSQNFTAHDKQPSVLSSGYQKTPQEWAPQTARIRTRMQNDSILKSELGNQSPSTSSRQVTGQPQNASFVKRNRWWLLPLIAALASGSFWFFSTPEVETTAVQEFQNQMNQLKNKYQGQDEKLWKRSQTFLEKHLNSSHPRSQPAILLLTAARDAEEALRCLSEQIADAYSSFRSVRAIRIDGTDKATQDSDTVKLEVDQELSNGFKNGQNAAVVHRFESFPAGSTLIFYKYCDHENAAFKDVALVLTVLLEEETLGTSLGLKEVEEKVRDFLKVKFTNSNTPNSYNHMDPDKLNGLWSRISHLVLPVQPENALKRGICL
Fibroblast growth factor 10 (Homo sapiens), sequence (O15520 whole entry, looked up): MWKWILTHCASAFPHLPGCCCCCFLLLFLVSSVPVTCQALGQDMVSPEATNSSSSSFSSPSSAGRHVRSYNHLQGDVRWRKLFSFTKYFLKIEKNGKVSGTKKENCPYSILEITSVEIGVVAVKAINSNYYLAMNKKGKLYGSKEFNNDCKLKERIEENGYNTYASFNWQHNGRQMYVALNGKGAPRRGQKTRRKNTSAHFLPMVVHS
Follistatin-related protein 3 (Homo sapiens), sequence (O95633 whole entry, looked up): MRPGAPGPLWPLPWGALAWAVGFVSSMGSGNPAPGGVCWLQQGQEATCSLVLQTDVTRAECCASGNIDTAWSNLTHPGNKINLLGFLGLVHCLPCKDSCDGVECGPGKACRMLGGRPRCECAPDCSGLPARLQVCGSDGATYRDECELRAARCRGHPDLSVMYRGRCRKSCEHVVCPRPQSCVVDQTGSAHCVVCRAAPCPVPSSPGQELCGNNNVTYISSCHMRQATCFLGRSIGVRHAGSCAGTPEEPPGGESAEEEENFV
Left-right determination factor 2 (Homo sapiens), sequence (O00292 whole entry, looked up): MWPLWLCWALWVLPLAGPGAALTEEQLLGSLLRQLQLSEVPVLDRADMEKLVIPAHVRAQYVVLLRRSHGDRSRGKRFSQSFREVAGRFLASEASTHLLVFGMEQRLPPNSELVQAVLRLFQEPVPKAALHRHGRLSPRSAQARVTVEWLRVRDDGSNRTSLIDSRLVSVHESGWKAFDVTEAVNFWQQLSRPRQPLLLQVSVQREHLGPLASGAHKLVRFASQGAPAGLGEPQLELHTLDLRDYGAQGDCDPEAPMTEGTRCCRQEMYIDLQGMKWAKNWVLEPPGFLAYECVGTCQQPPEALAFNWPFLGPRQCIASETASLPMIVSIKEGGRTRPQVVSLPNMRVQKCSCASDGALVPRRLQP

| SMILES | composite z-score [1] | composite z-score [2] | composite z-score [3] | z-score [4] | composite z-score [5] | composite z-score [6] | composite z-score [7] | composite z-score [8] | composite z-score [9] | composite z-score [10] | composite z-score [11] | z-score [12] | composite z-score [13] | composite z-score [14] | composite z-score [15] | composite z-score [16] | composite z-score [17] | composite z-score [18] | composite z-score [19] | composite z-score [20] |
| --- | --- | --- | --- | --- | --- | --- | --- | --- | --- | --- | --- | --- | --- | --- | --- | --- | --- | --- | --- | --- |
| COc1ccc(C#Cc2ccc3c(c2)[C@]2(C(=O)N3)[C@H](C(=O)NC[C@H](O)c3ccccc3)[C@H]3C(=O)O[C@H](c4ccccc4)[C@H](c4ccccc4)N3[C@@H]2c2ccc(O)cc2)cc1 | 1.16 | -0.0262 | 0.295 | -0.993 (inactive) | 1.02 | 1.16 | 0.417 | 0.768 | 0.484 | 0.0998 | 1.43 | -1.38 | 0.559 | 1.04 | -0.064 | 0.0952 | 0.0723 | 0.277 | 1.06 | 1.72 |
| CNS(=O)(=O)c1ccc(C)cc1 | 0.3 | -0.0385 | -0.446 | -1.07 (inactive) | 0.648 | 0.674 | 0.434 | 0.688 | 1.14 | -1.89 | 0.899 | -0.376 | 0.804 | -0.206 | -0.263 | -0.169 | -0.504 | -0.138 | -0.312 | 0.514 |
| COCC(=C=CC[C@@H](O)c1cccc(OCCO)c1)C[C@@H](O)c1ccccn1 | 0.976 | -0.193 | -0.355 | 0.758 (inactive) | 0.751 | 0.175 | 0.101 | 0.167 | 0.307 | 0.565 | -0.768 | 0.0065 | 0.493 | -0.301 | -0.0023 | -0.0459 | -0.221 | -0.388 | 1.15 | 0.216 |
| O=C1OCCC/C=C\[C@H]2OC34C=CCN(Cc5ccccc5)C(=O)[C@H]3N(CCCO)C(=O)[C@@H]4C12 (stereo not given in full) | 1.26 | -0.0379 | 0.794 | 0.422 (inactive) | -0.967 | -0.972 | -1.55 | -1.57 | -1.66 | -0.583 | 0.0636 | -0.779 | -2.09 | -0.537 | 0.464 | -0.178 | -0.16 | -0.244 | 1.82 | -0.972 |
| CC(C)C(=C=CC[C@@H](O)c1ccc(OCCO)cc1)C[C@@H](O)c1ccccn1 | 0.595 | -0.0166 | -0.495 | 0.106 (inactive) | 1.6 | 0.854 | 0.124 | 1.06 | 1.76 | 0.59 | 0.323 | -0.218 | 1.21 | -0.315 | -0.113 | -0.0721 | -0.0709 | -0.0926 | 1.08 | -0.0878 |
| O=C(c1ccccc1)N1C(=O)[C@]2(COC(c3ccc(OCCCO)cc3)=N2)Cc2ccccc21 | 1.7 | 0.688 | 0.784 | 0.00817 (inactive) | 1.07 | 1.32 | 0.218 | 1.23 | 0.427 | 0.424 | 1.04 | -1.14 | 0.448 | 1.8 | 0.106 | -0.0303 | -0.321 | 1.13 | 1.84 | 2.29 |
| O[C@@H](Cc1ccccc1)[C@H]1C2C=CCCC=C2CN1Cc1cccc(Cl)c1 (stereo not given in full) | 0.77 | -0.0422 | -0.284 | -0.381 (inactive) | 0.9 | 1.08 | 0.231 | 1.24 | 0.496 | 0.296 | 1.1 | -1.42 | 0.702 | 0.0101 | -0.2 | -0.0721 | -0.138 | 0.277 | 0.761 | 1.36 |
| C[N+](C)(C)CCCCCCNC(=O)[C@@H]1C[C@@H]2C(=O)N[C@@H](Cc3ccccc3)C(=O)N2[C@@H]1c1cccc(OCCO)c1 | 1.63 | -0.147 | 0.376 | -0.189 (inactive) | 0.72 | 0.216 | -0.0586 | 1.32 | 1.02 | 0.615 | 0.44 | 0.137 | 0.542 | -0.637 | -0.792 | -0.107 | -0.0813 | -0.364 | 1.22 | 1.24 |
| C=CCN1C(=O)[C@@]2(CC=C)N=C(c3ccc(OCCCO)cc3)O[C@H]2c2ccccc21 | 1.66 | 0.801 | 1.08 | -1.63 (inactive) | 1.45 | 1.32 | 0.734 | 1.41 | 1.14 | 1.2 | 1.41 | -2.48 | 0.984 | 3.11 | 0.0457 | 0.026 | -0.0886 | 0.808 | 1.62 | 0.951 |
| CN1C=C(C(=O)OCCS(C)(=O)=O)C(C(=O)OCCS(C)(=O)=O)=CC(c2ccc(CO)cc2)=CC1C1CC1 (stereo not given) | 0.666 | -0.0901 | 0.166 | 0.456 (inactive) | 0.16 | -0.0888 | 0.353 | -0.0857 | 0.0847 | 0.99 | -0.0095 | -0.595 | 0.328 | 0.405 | -0.306 | -0.105 | -0.0681 | 0.366 | 1.83 | 0.274 |
| CN(C)CCCC[C@@H]1NC(=O)[C@H]2C[C@@H](C(=O)NCCCCCCN)[C@@H](c3ccc(O)cc3)N2C1=O | 0.436 | 1.6 | 1.07 | -0.193 (inactive) | 1.52 | 1.29 | 0.247 | 1.41 | 0.644 | 1.17 | 1.23 | 0.251 | 1.48 | 1.67 | 0.921 | 0.257 | 0.109 | 1.59 | 1.74 | 2.75 |
| C=CCN1C(=O)[C@@]2(Cc3ccccc31)N=C(c1ccc(OCCCO)cc1)O[C@H]2c1ccccc1 | 1.16 | 1.01 | 0.935 | -1.52 (inactive) | 0.583 | 1.32 | 0.435 | 0.983 | 0.776 | 1.13 | 0.896 | -2.11 | 0.308 | 0.355 | -0.231 | 0.0458 | 0.308 | 0.89 | 0.895 | 0.306 |

— PubChem BioAssay
